This is a sample that favours compounds with a hit; in the whole collection about 3.5% have one here.
TEAD-YAP inh – TEAD-YAP interaction inhibition; 640,000 compounds, 1.4% hits; HEK-TIYL cells, TEAD-Gal4/YAP UAS-luciferase luminescence; inhibition, % at 9.12 µM; in the data active means inhibition above about 32%
FBW7 activator – activators of human E3 ligase FBW7. AlphaScreen FBW7–phospho-cyclin E peptide binding, activator screen. normalized activity (activation), % at 26.1 µM. 650,000 compounds, 0.13% hits. AID 1259310; in the data active means normalized activity above about 1.9%;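 further: purified mutant Fbw7 with reduced substrate affinity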
MITF primary – inhibitors of human MITF; AID 1259374; inhibition, % at 2.6 µM; 650,000 compounds, 0.91% hits; AlphaScreen MITF homodimerization, bead proximity signal; O75030; in the data active means inhibition above about 50%
Target sequence (O75030 whole entry, looked up): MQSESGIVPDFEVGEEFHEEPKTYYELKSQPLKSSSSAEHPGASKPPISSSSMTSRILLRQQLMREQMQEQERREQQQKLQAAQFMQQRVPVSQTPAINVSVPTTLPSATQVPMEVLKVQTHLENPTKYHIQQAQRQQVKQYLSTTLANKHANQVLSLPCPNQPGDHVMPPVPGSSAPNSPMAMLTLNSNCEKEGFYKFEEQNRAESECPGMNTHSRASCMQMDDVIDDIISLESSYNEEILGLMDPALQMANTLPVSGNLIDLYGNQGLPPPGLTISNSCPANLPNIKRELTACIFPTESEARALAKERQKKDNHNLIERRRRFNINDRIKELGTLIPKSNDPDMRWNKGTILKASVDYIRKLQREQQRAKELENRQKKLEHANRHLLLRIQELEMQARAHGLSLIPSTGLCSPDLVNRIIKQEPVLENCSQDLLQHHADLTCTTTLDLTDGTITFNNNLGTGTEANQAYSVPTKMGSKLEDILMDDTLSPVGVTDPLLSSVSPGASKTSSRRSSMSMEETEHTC
GPR151 activ – activators of human GPR151; PathHunter beta-arrestin GPR151 cells, luminescence; activation, % at 11.2 µM; 650,000 compounds, 1% hits; in the data active means activation above about 4.9%
GPR151 conf act – human GPR151 activation, confirmation screen. shares compounds with GPR151 activ. GPR151 PathHunter beta-arrestin cells, luminescence, 90 min; % of EA-reagent control over plate median. activation, % at 11.2 µM. 6,700 tested, under 10 active;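 active means mean percent activation across replicates above the confirmation screen cutoff of 4.91%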
GPR119 counter – counter-screen for GPR151 activators: effect on human GPR119; shares compounds with GPR151 activ; activation, % at 11.2 µM; 6,700 compounds, 0.3% hits; GPR119 PathHunter beta-arrestin cells, luminescence, 90 min; 0 = compound-well median, 100 = enzyme-acceptor control;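 active means mean percent activation in the counterscreen above 29.09%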;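 further: counterscreen on off-target GPR119 to flag nonselective hits from the GPR151 activator screen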
Large screens that a line does not name were inactive (follow-up assays come after a bar, where shown); ! = a repeat was not active.

COc1ccc(-c2noc(C(C)c3ccc([N+](=O)[O-])cc3)n2)cc1 (centres undefined)	GPR151 activ 5.1 | GPR151 conf act inactive | GPR119 counter inactive
CC(C)(C)NC(=O)CN(C(=O)c1ccco1)c1ccc(F)cc1	none
O=C(NCc1ccccc1Cl)c1c(O)c2ccccc2[nH]c1=O	GPR151 activ 5.0 | GPR151 conf act inactive | GPR119 counter inactive
CCCCCCCCCNC(=O)c1ccc(NC(C)=O)cc1	none
O=C(O)c1ccc(NC2CC(=O)N(c3ccc(Oc4ccccc4)cc3)C2=O)cc1 (centres undefined)	none
COc1ccccc1N1CCN(C(=O)CSc2nc3ccccc3[nH]2)CC1	GPR151 activ 6.0 | GPR151 conf act inactive | GPR119 counter inactive
COc1ccc(C2/C(=C(/O)c3ccccc3)C(=O)C(=O)N2c2ccc(F)cc2)c(OC)c1 (centres undefined)	none
CC1Sc2ccccc2N(Cc2ccc(C(F)(F)F)nc2)C1=O (centres undefined)	GPR151 activ 5.4 | GPR151 conf act inactive | GPR119 counter inactive
Cc1cccc(Nc2nc3nonc3n3cnnc23)c1C	GPR151 activ 5.8 | GPR151 conf act inactive | GPR119 counter inactive
Cc1ccc(CN2CCN(Cc3ccc4nonc4c3)CC2CCO)cc1 (centres undefined)	none
O=S(=O)(c1ccc(Cl)cc1)N1CCN(Cc2cccnc2)CC1	none
COc1ccc(C(c2sc3nc(C)nn3c2O)N2CCC(C)CC2)cc1OC (centres undefined)	none
c1ccc(Nc2ncnc3nc(N4CCc5ccccc5C4)[nH]c23)cc1	GPR151 activ 6.0 | GPR151 conf act inactive | GPR119 counter inactive
Cc1ccc([N+](=O)[O-])cc1S(=O)(=O)n1cnc2ccccc21	none
CSc1cccc(NS(=O)(=O)c2ccc3c(c2)OCCN3C)c1	GPR151 activ 5.0 | GPR151 conf act inactive | GPR119 counter inactive
O=C(NN1C(=O)/C(=C\c2ccco2)SC1=S)c1ccccc1Cl	none
Cc1sc2nc(CSCC(=O)NC3CC3)[nH]c(=O)c2c1C	GPR151 activ 6.1 | GPR151 conf act inactive | GPR119 counter inactive
Cn1c(SCC(=O)c2ccc(F)cc2)nnc1-c1cccc([N+](=O)[O-])c1	GPR151 activ 5.7 | GPR151 conf act inactive | GPR119 counter inactive
Cc1ccccc1NC(=O)Nc1ccnn1C1CCN(Cc2cccc3c2OCO3)CC1	none
COC(=O)C(CCSC)NC(=O)c1ccc(Cl)cc1Cl (centres undefined)	GPR151 activ 9.7 | GPR151 conf act inactive | GPR119 counter inactive
O=c1c2ccccc2c2ccccc2c(=O)n1-c1ccc(OC(F)(F)F)cc1	GPR151 activ 5.1 | GPR151 conf act inactive | GPR119 counter inactive
COc1ccc2c(c1)CCc1cnc(-n3ncc(C(=O)N(C)CCO)c3C3CC3)nc1-2	none
O=C(Nc1nnc(S(=O)(=O)N2CCCCC2)s1)c1ccc(Cl)cc1	GPR151 activ 5.6 | GPR151 conf act inactive | GPR119 counter inactive
FC(F)(F)c1cc(NCCc2ccccc2)n2ncnc2n1	none
Cc1cc(C(F)(F)F)nc2snc(Br)c12	GPR151 activ 5.2 | GPR151 conf act inactive | GPR119 counter inactive
O=C1c2cccc3c(Br)ccc(c23)C(=O)N1O	none
Cc1ccc(NC(=O)C2CC(Cl)=CCC2C(=O)O)cc1[N+](=O)[O-] (centres undefined)	GPR151 activ 18 | GPR151 conf act inactive | GPR119 counter inactive
Oc1ccc(C2CNCCc3c2cc(O)c(O)c3Cl)cc1 (centres undefined)	GPR151 activ 6.6! | GPR151 conf act inactive | GPR119 counter inactive
CCOC(=O)C1C(=O)CC(C)(O)C(C(=O)OCC)C1c1ccc2c(c1)OCO2 (centres undefined)	GPR151 activ 5.1 | GPR151 conf act inactive | GPR119 counter inactive
Cc1ccc(CN2C(=O)CN(CC(=O)NCc3ccccc3)C(=O)C2c2ccccc2F)cc1 (centres undefined)	none
CCNC(=O)C1=C2c3ccccc3CC(C)(C)N2C(=O)C1=O	GPR151 activ 6.1 | GPR151 conf act inactive | GPR119 counter inactive
O=C(Nc1nnc(S(=O)(=O)N2CCCCC2)s1)C12CC3CC(CC(C3)C1)C2	GPR151 activ 5.5 | GPR151 conf act inactive | GPR119 counter inactive
CN1CCN(CCCNc2nc(=S)[nH]c3ccccc23)CC1	none
O=C(Nc1ccc2c(c1)CCCN2C(=O)C1CC1)c1ccc2c(c1)OCO2	none
C[C@@H]1NC(=O)[C@H]2CN(Cc3ccccc3)CCN2C1=O	none
CCN1C=C(C(=O)OC)C(c2cc3c(cc2Cl)OCO3)C(C(=O)OC)=C1	none
